This note sets out measurements from PubChem BioAssay (NCI).

This is part of a sample that, as a whole, favours compounds with a hit. Of some 79,000 tested, about 15% had one in any assay. A number with no mark means an inactive call. Active and inactive are the calls of the source. Rule as the data show it: active = growth inhibition above about 70%; inactive = the rest.

This test is described as follows: NCI Yeast Anticancer Drug Screen. Data for the rad18 strain (AID 177). The conditions noted are these: S. cerevisiae rad18 mutant growth inhibition; at 33.0 µM; active compounds read high. The method, boiled down:
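Readout: growth inhibition vs vehicle controls. Cells: genetically altered yeast strain, DNA repair defect.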
With `O=[N+]([O-])c1cc[n+]([O-])cc1`, the growth inhibition was 16%.
For the compound `COC(=O)CC1(O)C(/C=C/c2ccccc2)C(C(=O)OC)C(=O)C(C(=O)OC)C1C(=O)OC` (stereo unspecified), the growth inhibition was 3%.
Consider `CC(C)(C)c1ccc(NS(=O)(=O)c2ccc(N)cc2)cc1`, for which the growth inhibition was 23%.
`CCN(CC)CCNc1ccc([N+](=O)[O-])c2nc3ccccc3c(N)c12`: the growth inhibition was -8%.
For the compound `CCCCN(CCCC)C(=O)/C=C/c1ccccc1`, the growth inhibition is 4%.
`O=c1[nH]c(-c2ccccc2)nc2c1sc1nc3ccccc3n12`: the growth inhibition is -38%.
For the compound `Cc1ccc(S/C(=C\C(=O)O)c2ccccc2)cc1`, the growth inhibition was 20%.
Consider `Cc1cc(S(=O)(=O)Nc2nnc3cnc4ccccc4n23)c(S)cc1Cl`, for which the growth inhibition was 14%.
On to `O=C(/C=C/c1cc(Cl)cc(Cl)c1O)c1cccc(O)c1`, for which the growth inhibition was 98% (active).
Consider `NC1CCCCC1N.Nc1c(N=Nc2ccc(-c3ccc(N=Nc4cc(S(=O)(=O)[O-])c5ccccc5c4N)cc3)cc2)cc(S(=O)(=O)[O-])c2ccccc12.[OH3+].[OH3+].[Pt+4]`, for which the growth inhibition is 88% (active).
For the compound `COC(=O)CCC(NC(=S)N/N=C(\C)c1ccccn1)C(=O)OC` (stereo unspecified), the growth inhibition is 70% (active).
The value for `COc1cc(C2SCC(=O)N2c2ccc(-c3ccc(-n4c(-c5ccccc5)nc5ccccc5c4=O)cc3)cc2)ccc1O` (stereo unspecified) was 3%; that for `Cc1c(C(C)C)cc(OCCO)cc1C(C)C` was -8%.
As for `C=C(Cl)COC(=O)Nc1cccc(Cl)c1`, the growth inhibition was 55%.
Regarding `COc1c(O)c(C=O)c(Br)c(C=O)c1O`, the growth inhibition was 24%.
Then `O=[N+]([O-])c1cc(Cl)cnc1Br`, with 35%.
